Bioassay records deposited in PubChem BioAssay by National Center for Advancing Translational Sciences (NCATS).
FMDV inh: blocks foot and mouth disease virus; FMDV antiviral cell-based qHTS; actives 1.2% (n = 410,000); Potency, µM (doses to about 57.9 µM), for the others: at the top dose activity change, negative = inhibition, actives largely listed as inhibitors; calls by dose curve; tested in HEK293T cells; note: read-out not given here; potency is the fitted concentration of half-maximal effect; nearly all actives have a fitted effect of over 45% in size
AmpC inh no detg: inhibitors of E. coli AmpC beta-lactamase without detergent | AID 485341 | Potency, µM (highest dose often 57.1 µM), for inactives: at the highest dose activity change, negative = inhibition, usual class: inhibitors | actives 0.52% (n = 330,000) | AmpC nitrocefin hydrolysis, absorbance 480 nm, 0.0001% Triton | P00811;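 note: potency is the fitted concentration of half-maximal effect; plate controls were no compound for no effect and no enzyme for full effect; nearly all actives have a fitted effect of over 20% in size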
Target sequence (P00811 whole entry, looked up): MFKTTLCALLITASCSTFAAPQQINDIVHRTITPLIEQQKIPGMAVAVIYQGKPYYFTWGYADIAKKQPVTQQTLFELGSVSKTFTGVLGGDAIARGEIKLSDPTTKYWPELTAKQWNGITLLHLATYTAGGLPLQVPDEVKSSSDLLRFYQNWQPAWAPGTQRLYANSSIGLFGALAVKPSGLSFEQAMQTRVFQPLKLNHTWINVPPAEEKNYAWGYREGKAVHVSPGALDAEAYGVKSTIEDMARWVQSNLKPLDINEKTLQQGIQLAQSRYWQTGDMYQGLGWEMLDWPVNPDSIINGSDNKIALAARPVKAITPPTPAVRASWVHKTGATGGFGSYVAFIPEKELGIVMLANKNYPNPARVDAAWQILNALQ
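AmpC (5.3 nM in the dispensed reagent) in 20 mM phosphate pH 7.0 with 0.01% (detergent screen) or 0.0001% Triton X-100 was preincubated with compounds for 15 min at room temperature. Nitrocefin was then added from an 800 uM solution, and hydrolysis was followed at 480 nm.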
AmpC inh detg: inhibitors of E. coli AmpC beta-lactamase with detergent | P00811 | AmpC hydrolysis of nitrocefin, absorbance 480 nm, 0.01% Triton | Potency, µM (top dose mostly 114 µM), for inactives: at the top dose activity change, negative = inhibition, usual class: inhibitors | actives 0.041% (n = 370,000);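 note: potency is the fitted concentration of half-maximal effect; 0% = no-compound wells and -100% = no-enzyme wells; nearly all actives have a fitted effect of over 25% in size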
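AmpC (5.3 nM in the dispensed reagent) in 20 mM phosphate pH 7.0 with 0.01% (detergent screen) or 0.0001% Triton X-100 was preincubated with compounds for 15 min at room temperature. Nitrocefin was then added from an 800 uM solution, and hydrolysis was followed at 480 nm.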
HCMV antiviral: human cytomegalovirus inhibition; AID 1259415; activity change, negative = inhibition, % at 57.5 µM; actives 4.5% (n = 410,000); HFF cells, HCMV-luciferase reporter, 72 h; stronger effect = lower value; in the data active = activity change below about -60%; inconclusive = no clear call, values can overlap the other calls; inactive = above about -39%
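Cell-based, HFFs, 1000 cells/well, 16 h 37C; cpds in DMSO + HCMV-luc, MOI 1 PFU/cell; 72 h 37C; OneGlo luminescence after 5 min RT; norm. to buffer vs Salinomycin 10uM.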
HCV inh: inhibitors of hepatitis C virus infection | Huh7.5.1 HCVcc-Cre infection, luciferase reporter, 44 h | Potency, µM (doses to about 41.8 µM), without a hit: top-dose activity change, negative = inhibition, usual class: inhibitors | actives 3.4% (n = 340,000); note: potency is the fitted concentration of half-maximal effect
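A cell-based infection assay in which seeded cells (1,000 per well) receive test compound after 4 h, are inoculated with HCVcc-Cre at approximately 0.5 moi, and are incubated 44 h before luminescence detection.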
Numbers without * were called inactive; ? = inconclusive; . = not tested or not shown; [ ] = dose if it differs, or a comment. A selection: hits, their analogues and other compounds. The true share with any hit is near 7.3%. Unless noted, calls come from the whole dose curve; as a rule, active = well fitted curve in the direction sought with a large enough effect; inconclusive = small, poorly fitted or top-dose-only effect, or another doubt; inactive = no such curve, though single readings can be large; an effect the other way counts as inactive or inconclusive. Unless noted, % is set by controls: 0 for no effect and ±100 for the full control effect.

SMILES | FMDV inh | AmpC inh no detg | AmpC inh detg | HCMV antiviral | HCV inh
S=C(NCc1ccccn1)NN=Cc1ccccn1 | 7.9% | . | . | -98.7* | ?
CSC1=C(C#N)C(c2ccc3c(c2)OCO3)C2=C(CCCC2=O)N1 (stereo unspecified) | -0.1% | -14.9% | -6.7% | ? | 8.4%
CCc1ccc(OCC(=O)Nc2ccc(N3CCN(C(=O)c4ccccc4)CC3)cc2)cc1 | -12.6% | -14.6% | 1.9% | -33.6 | 0.5%
FC(F)(F)c1cc(-c2ccco2)nc(-n2cnc3ccccc32)n1 | -9.6% | -8.0% | ? | -9.8 | ?
O=C(c1cccc2ccccc12)N1CCN(c2ccc([N+](=O)[O-])c(NCc3ccco3)c2)CC1 | -14.0% | -13.9% | ? | ? | ?
CC1CCN(S(=O)(=O)c2cccc(C(=O)NC3CCCC3)c2)CC1 | 11.0% | -29.8% | ? | -32.5 | ?
CCOc1ccc(C(C)=O)cc1COC(=O)c1ccc2c(c1)NC(=O)CS2 | ? | -7.0% | 9.6% | -1.4 | 3.55µM*
O=C(CN1C(=O)COc2ccc(S(=O)(=O)N3CCCC3)cc21)NCCc1ccc(Cl)cc1 | 8.1% | . | 3.6% | -72.7* | .
CC(C)C(NC(=O)c1cccc(S(=O)(=O)N2CCOCC2)c1)C(=O)NCc1ccc(Cl)cc1 (stereo unspecified) | -4.7% | 1.5% | 5.0% | -23.4 | ?
Cn1cnnc1SCC(=O)N1N=C2/C(=C/c3ccco3)CCCC2C1c1ccco1 (stereo unspecified) | 0.0% | 124.6% | -3.8% | -61.3* | -20.9%
Cc1ccc(C)c(-c2nnc(NC(=O)C3=COCCO3)o2)c1 | 18.1% | ? | ? | 24.8 | 3.6%
Cc1cccc(NC(=S)N(CCCN2CCCC2)Cc2cccn2Cc2ccc(Cl)cc2)c1 | -19.2% | 133.5% | -3.0% | -60.2* | ?
O=[N+]([O-])c1ccc(S(=O)(=O)N2CCN(Cc3c[nH]c4ccccc34)CC2)cc1 | -12.5% | -34.2% | -10.2% | 60.7 | 22.4µM*
CCCCCn1c(N)c(C(=O)NCCN2CCOCC2)c2nc3ccccc3nc21 | ? | 168.6% | -9.5% | -39.6 | -4.5%
O=C(c1ccc(Cl)cc1)C1CCCN(Cc2cccc3ncccc23)C1 (stereo unspecified) | ? | 41.0% | 0.7% | 0.0 | 7.94µM*
O=C(Cn1nnc(-c2ccccc2F)n1)N1CCCCC1 | 35.5% | -12.4% | -7.9% | 70.9 | -22.4%
O=[N+]([O-])c1ccc(NS(=O)(=O)c2ccc(Cl)c(Cl)c2)cc1 | 9.8% | . | . | -63.7* | .
C=CC[C@H](CC(=O)OC(C)(C)C)C(=O)OC[C@@H]1CCCN1C(=O)[C@@H](CC=C)CC(=O)N[C@H](CO)Cc1ccccc1 | -10.6% | 249.4% | . | 80.6 | ?
Cc1c(-n2c(SCC(=O)NC(C)C(C)C)nc3ccccc3c2=O)c(=O)n(-c2ccccc2)n1C (stereo unspecified) | -1.1% | 26.0% | 3.3% | -26.5 | 11.0%
CCn1c(=O)c2c(nc3n2CCCN3Cc2ccccc2)n(C)c1=O | -26.4% | 7.2% | 1.6% | 4.3 | -8.0%
COc1cc(OC)cc(N2C(=O)CSC23C(=O)Nc2ccccc23)c1 (stereo unspecified) | -9.7% | . | 7.9% | 6.2 | .
CCCCn1cc2c(c1-c1cccc(C)c1)c(=O)n(C)c(=O)n2C | -24.0% | 19.8% | 2.4% | 12.0 | 10µM*
COc1ccc(C2=C(C)C(N3CCC(C(=O)Nc4cc(C)ccc4C)CC3)=NS2(=O)=O)cc1 | -19.0% | . | 6.3% | 5.9 | .
COc1ccc(OC)c(NC(=O)Cc2c(C)n(C(=O)c3ccc(Cl)cc3)c3ccc(OC)cc23)c1 | ? | . | -4.9% | -70.7* | .
CN(C(=O)c1cccc(NC(=O)Cc2ccc(NC(=O)C3CCCN(C(=O)C4CCC4)C3)cc2)c1)C1CCCC1 (stereo unspecified) | ? | . | . | -10.3 | ?
SMILES | FMDV inh | AmpC inh no detg | AmpC inh detg | HCMV antiviral | HCV inh
N#CC1CC(c2ccccc2)Nc2cc(Cl)ccc2N1 (stereo unspecified) | 62.5% | 11.2µM* | ? | 13.6 | -24.1%
CCOC(=O)c1cnn2c(C)cc(-c3ccccc3)nc12 | 40.0% | -0.4% | 3.8% | 41.7 | 10µM*
O=C(c1ccc(Cl)cc1)C1CCCN(Cc2ccc3nonc3c2)C1 (stereo unspecified) | 3.8% | -28.6% | 5.4% | -24.8 | 22.4µM*
COc1cc(C)cc2oc(=O)c(CC(=O)N3CCN(C(=O)C4COc5ccccc5O4)CC3)c(C)c12 (stereo unspecified) | -20.2% | 127.5% | -4.0% | -38.5 | 10µM*
CCOCCCNC(=O)/C(C#N)=C/c1ccc([N+](=O)[O-])o1 | 31.6µM* | -6.3%[11.4 µM] | -10.1% | -99.4* | ?
Nc1nc(N)c2cc(Sc3ccc4ccccc4c3)ccc2n1 | ? | -1.0% | 1.3% | -84.2* | 11.2µM*
COC(=O)c1ccc(/C=C(\C#N)C(=O)NC(C)c2ccccc2)cc1 (stereo unspecified) | ? | -20.6% | -3.6% | -95.4* | 11.2µM*
Nc1c(C(=O)Nc2ccccc2)c2nc3ccccc3nc2n1CCCN1CCOCC1 | ? | 32.8% | -1.5% | 108.9 | 22.4µM*
Cc1cc(C)cc(-n2nc(C)cc2N)c1 | 21.0% | -7.7% | 1.0% | 33.3 | 10µM*
CCCCOCC1CN(CCCC)S(=O)(=O)c2c(cccc2N2CCCC2)O1 (stereo unspecified) | . | . | . | -31.6 | .
CS(=O)(=O)Nc1ccc2c(c1)[C@@H]1C[C@@H](CC(=O)NCc3cccnc3)O[C@H](CO)[C@@H]1O2 | -5.2% | . | . | 13.7 | .
CCCCNC(=O)C1c2cc(OC)c(OC)cc2C(=O)N(C)C1c1ccc(OC)cc1 (stereo unspecified) | 9.0% | 21.1% | -0.4% | -99.9* | -7.9%
COc1ccc(-n2c(-c3ccco3)nc3c(cnn3-c3ccccc3C)c2=O)cc1 | ? | 41.7% | 2.5% | ? | -6.2%
CC1Cc2ccccc2N1C(=O)CNCCCN(C)C (stereo unspecified) | -18.9% | -7.5% | -0.4% | 2.2 | ?
O=C(CN1CCCCC1)NCC(=O)Nc1ccc(Br)cc1C(=O)c1ccccc1 | -22.7% | 29.3% | ? | 12.9 | 11.2µM*
O=C(/C=C/Nc1ccccc1)C(F)(F)F | -15.1% | -9.6%[11.4 µM] | ? | -79.7* | 7.4%
COc1ccc(NC(=O)c2ccc(Cl)nc2)cc1S(=O)(=O)N1CCCCC1 | ? | -44.1% | -3.4% | -3.1 | 11.2µM*
COc1ccc(NC(=O)c2cc(C3CC3)nc3c2c(C)nn3-c2ccc(C)cc2)cc1OC | -23.8% | . | 18.2% | 14.0 | .
CCCCOc1cccc(C(=O)N(Cc2ccc(Cl)cc2)C2CCS(=O)(=O)C2)c1 (stereo unspecified) | -19.5% | . | -12.6% | 11.5 | .
O=C(CSc1nc2[nH]ncc2c(=O)n1-c1ccccc1)N1CCCCCC1 | . | 2.6% | -6.9% | . | .
Cn1cccc1C(=O)OCc1ccc(F)cc1 | 24.5% | -13.2% | -12.9% | -74.9* | 13.5%
CC(C)(c1ccccc1)c1ccc(OCC2CO2)cc1 (stereo unspecified) | -16.6% | -2.9% | -13.0% | 31.3 | -1.1%
O=C(NCc1ccccn1)C(=O)N/N=C/c1ccc2c(c1)OCO2 | 55.9% | -14.7% | 5.9% | -90.5* | -2.4%
